Laboratory results as given in paper PMC5540273 (PLoS ONE, 2017).

What was measured:
Conditions in all cases: concentration: 1 μM, replicates: in singlicate; n = 1
ACVR1 = system: ACVR1
ACVR2A = system: ACVR2A
ACVR2B = system: ACVR2B
ACVRL1 = system: ACVRL1
ADCK3 = system: T1, ADCK3
T1 construct: gene CABC1

ADCK4 = system: ADCK4
AKT1 = system: AKT1
AKT2 = system: AKT2
AKT3 = system: AKT3
ALK = system: ALK
AMPK-alpha1 = system: T2, AMPK-alpha1
T2 construct: gene PRKAA1

AMPK-alpha2 = system: T3, AMPK-alpha2
T3 construct: gene PRKAA2

ANKK1 = system: ANKK1
ARK5 = system: T4, ARK5
T4 construct: gene NUAK1

ASK1 = system: T5, ASK1
T5 construct: gene MAP3K5

ASK2 = system: T6, ASK2
T6 construct: gene MAP3K6

AURKA = system: AURKA
AURKB = system: AURKB
AURKC = system: AURKC
AXL = system: AXL
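Also: KINOMEscan kinase panel screen.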

SMILES	%Inh (ACVR1) [%]	%Inh (ACVR2A) [%]	%Inh (ACVR2B) [%]	%Inh (ACVRL1) [%]	%Inh (ADCK3) [%]	%Inh (ADCK4) [%]	%Inh (AKT1) [%]	%Inh (AKT2) [%]	%Inh (AKT3) [%]	%Inh (ALK) [%]	%Inh (AMPK-alpha1) [%]	%Inh (AMPK-alpha2) [%]	%Inh (ANKK1) [%]	%Inh (ARK5) [%]	%Inh (ASK1) [%]	%Inh (ASK2) [%]	%Inh (AURKA) [%]	%Inh (AURKB) [%]	%Inh (AURKC) [%]	%Inh (AXL) [%]
O=c1cc(N2CCOCC2)nc2n(Cc3ccccc3F)ccn12 [GSK2297428]	0	0	0	0	13	8	0	0	0	0	0	0	9	0	0	0	0	13	0	0
COC(=O)c1cccc(NC(=O)NC2CCN(c3ccnc(Nc4ccc(F)cc4)n3)C2)c1 (stereo not drawn) [GSK1379725]	0	0	0	0	4	23	0	0	0	17	0	0	0	0	0	1	0	39	34	6
Cn1cncc1-c1cc2c(Nc3ccc(OCc4ccccc4)cc3)ncnc2cn1 [GW281179]	5	0	18	0	7	24	0	5	0	23	0	0	0	13	9	0	0	25	5	0
O=C1NC(=O)C(c2ccc(Cl)cc2)=C1Nc1cccc(Cl)c1 [SB-317651]	0	0	0	16	17	0	0	5	0	0	0	0	0	0	3	0	0	35	0	20
Cc1ccccc1Cn1ccn2c(=O)cc(N3CCOCC3)nc12 [GSK2269905]	25	0	0	0	16	17	0	16	0	28	0	1	10	5	0	0	0	30	0	9
O=C1NC(=O)C(c2ccc(Cl)cc2)=C1Nc1ccc(O)cc1 [SB-340867]	11	0	0	0	0	0	1	0	0	0	0	0	0	0	0	0	0	9	0	18
Fc1ccc(-c2nc3n(c2-c2ccncc2)CCS3)cc1 [GI98581]	0	0	20	0	13	23	0	13	9	28	14	0	0	0	5	13	0	0	43	6
CS(=O)(=O)CCNCc1nc(-c2ccc3ncnc(Nc4ccc(OCc5ccccc5)c(Cl)c4)c3c2)cs1.Cl [GW582764]	0	17	0	0	9	45	0	31	0	35	0	0	0	0	0	0	0	23	0	0
Cc1ccc(NC(=O)Nc2ccc(Cl)cc2)cc1-c1ccc(C(=O)Nc2ccncc2)cc1 [GSK1398472]	15	0	0	0	22	23	0	0	0	46	3	3	12	1	11	0	0	28	10	11
CC(=O)c1cccc(NC(=O)NC2CCN(c3ccnc(Nc4ccc(F)cc4)n3)C2)c1 (stereo not drawn) [GSK1379710]	0	10	13	0	25	41	0	2	0	25	0	0	19	31	20	0	12	0	21	5
CC(=O)c1c(C)c2cnc(Nc3ccc(N4CCNCC4)cn3)nc2n(C2CCCC2)c1=O	0	0	0	0	0	0	0	0	11	5	0	0	0	0	0	0	0	0	0	0
COc1cc2ncnc(Nc3cccc(Br)c3)c2cc1OC.Cl [GI230329]	0	0	0	0	19	52	0	0	16	0	0	0	8	17	0	6	6	0	6	10
CN1c2ccc(-c3ccc(C(N)=O)cc3)cc2-c2[nH]ncc2S1(=O)=O	0	8	16	16	0	3	3	0	0	30	0	0	0	0	0	0	0	21	0	5
CCCCc1nn2ncccc2c1-c1ccnc(NC2CC2)n1 [GW684374]	2	0	0	0	61	38	0	0	0	17	0	0	8	12	0	0	30	12	38	0
CC[C@@H]1CO[C@H](C(=O)Nc2ccccc2)CN1c1cc(-c2ccc3c(N)n[nH]c3c2)nc(NC)n1 [GSK2376236]	0	0	0	0	27	12	0	15	0	0	0	1	0	14	4	0		0	48	0
Cc1ccc(-c2nc(Nc3ccncc3)c3ccccc3n2)s1 [GSK189015]	34	17	11	29	21	4	55	19	3	26	0	20	65	17	1	11	0	0	24	20

SMILES	%Inh (ACVR1) [%]	%Inh (ACVR2A) [%]	%Inh (ACVR2B) [%]	%Inh (ACVRL1) [%]	%Inh (ADCK3) [%]	%Inh (ADCK4) [%]	%Inh (AKT1) [%]	%Inh (AKT2) [%]	%Inh (AKT3) [%]	%Inh (ALK) [%]	%Inh (AMPK-alpha1) [%]	%Inh (AMPK-alpha2) [%]	%Inh (ANKK1) [%]	%Inh (ARK5) [%]	%Inh (ASK1) [%]	%Inh (ASK2) [%]	%Inh (AURKA) [%]	%Inh (AURKB) [%]	%Inh (AURKC) [%]	%Inh (AXL) [%]
Cl.Cl.Cl.N#Cc1ccc(CCNc2nccc(-c3cccc(CN4CCNCC4)c3)n2)cc1 [GSK2137462]	11	0	0	0	23	22	0	5	5	15	25	14	15	17	20	4	20	0	15	44
Cc1cccc2c(-c3ccncn3)c(-c3ccc(F)cc3)nn12 [GW515532]	0	19	37	21	40	40	0	8	0	23	3	16	0	0	0	0	0	0	18	10
COc1cccc(C2=C(Nc3cc(Cl)c(O)c(Cl)c3)C(=O)NC2=O)c1 [SB-390767]	20	0	2	19	1	0	0	0	0	29	8	0	0	26	4	7	0	0	8	0
Cc1ccccc1-c1cc(-c2c[nH]nc2-c2ccccn2)ccn1 [GW680061]	9	0	0	0	1	12	0	3	0	22	1	0	0	0	0	14	0	4	6	0
COC(=O)C(NC(=O)NC1CCN(c2ccnc(Nc3ccc(F)cc3)n2)C1)c1ccccc1 (stereo not drawn) [GSK1379712]	4	0	11	0	0	22	0	0	0	19	0	12	10	8	20	2	5	0	32	0
CC(C)c1cc(-c2ccc3c(N)n[nH]c3c2)nc(N)n1 [GSK2250882]	0	0	0	0	13	37	0	17	0	0	0	0	8	0	0	7		18	56	0
O=C(Nc1n[nH]c2cc(-c3ccsc3)ccc12)C1CC1 [SB-732932]	28	26	45	0	0	0	0	21	9	9	7	0	40	0	0	30	13	35	20	43
O=C(Nc1n[nH]c2nc(-c3cccs3)c(Br)cc12)C1CCCC1 [SB-743341]	0	0	7	9	7	0	0	40	0	1	29	40	35	0	0	12	17	27	10	0
CCn1c(-c2ccccc2)nc2cnccc21 [SB-733416]	23	20	15	10	8	0	0	14	0	36	0	0	0	8	28	17	0	0	30	10
COc1cccc(CNC(=O)NC2CCN(c3ccnc(Nc4ccc(F)cc4)n3)C2)c1 (stereo not drawn) [GSK1379723]	10	0	0	0	10	35	0	12	0	43	0	12	0	24	0	9	11	37	49	6
NS(=O)(=O)c1cccc(N/C=C2\C(=O)Nc3ccc(S(=O)(=O)Cc4c(Cl)cccc4Cl)cc32)c1 [GSK398099]	0	0	0	0	1	18	0	25	0	8	0	0	0	0	3	0	26	30	0	0
Cc1ccc(NC(=O)c2ccc(Cl)cc2)cc1-c1ccc(C(=O)Nc2ccncc2)cc1 [GSK1398467]	7	0	10	0	15	0	0	19	0	18	0	21	0	6	0	21	0	1	17	0
O=c1cc(N2CCOCC2)nc2n(Cc3cccc(Cl)c3Cl)c3ccccc3n12 [GSK2299009]	0	0	0	6	13	36	0	21	0	25	5	16	6	0	2	0	17	7	46	59
CC(C)c1ccc(O)cc1Nc1ccnc2ccc(C(F)(F)F)cc12 [GW482059]	0	43	0	19	0	2	0	0	0	15	20	13	0	0	1	0	0	0	0	14
COc1ccc(Nc2nccc(N3CCC(NC(=O)c4cc5ccccc5s4)C3)n2)cc1 (stereo not drawn) [GSK1379738]	0	0	0	0	0	37	0	5	0	25	0	3	3	19	12	11	14	0	22	7
